In PubChem BioAssay (NCATS):
Inconclusive results are not listed. Calls of active or inactive are those of the source. Calls come from the whole dose curve; as a rule, active = well fitted curve in the direction sought with a large enough effect; inconclusive = small, poorly fitted or top-dose-only effect, or another doubt; inactive = no such curve, though single readings can be large; an effect the other way counts as inactive or inconclusive.

Key:
[1] = qHTS of pediatric cancer cell lines to identify multiple opportunities for drug repurposing: Primary screen for MG 63 (6-TG R) cells (AID 1347105); note: potency is the fitted concentration of half-maximal effect; nearly all actives have a fitted effect of over 50% in size
In short: (§1)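 Luminescence from CellTiter-Glo served as readout of metabolically active cells after 48 h compound exposure. Titrations: MIPE 11-point, from 0.78 nM; NPC 8-point, from 0.59 nM (final). Concentration-response curves came straight from the primary screen.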

[2] = qHTS of pediatric cancer cell lines to identify multiple opportunities for drug repurposing: Primary screen for Rh41 cells (AID 1347108); note: nearly all actives have a fitted effect of over 70% in size; note: potency is the fitted concentration of half-maximal effect;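 for activity change, negative = cytotoxic: luminescence drop marks cytotoxic hits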
In short: as §1

[3] = qHTS of pediatric cancer cell lines to identify multiple opportunities for drug repurposing: Confirmatory screen for A673 cells (AID 1347110);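 note: potency is the fitted concentration of half-maximal effect; cells exposed to compound for 48 h before the viability read; nearly all actives have a fitted effect of over 65% in size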
In short: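 Cells plated at 500-1,000/well were treated five hours later with multi-point dilutions up to 46 µM final. After two days, CellTiter-Glo was added and luminescence read.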

[4] = qHTS of pediatric cancer cell lines to identify multiple opportunities for drug repurposing: Confirmatory screen for SK-N-MC cells (AID 1347111);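 note: potency is the fitted concentration of half-maximal effect; cells exposed to compound for 48 h before the readout; nearly all actives have a fitted effect of over 70% in size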
In short: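 Metabolically active cells were quantified by ATP-dependent luminescence (CellTiter-Glo, 15 min at room temperature) following 48 h treatment. Cells had been plated at 500-1,000 per well and settled for 5 h beforehand.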

[5] = qHTS of pediatric cancer cell lines to identify multiple opportunities for drug repurposing: Confirmatory screen for LAN-5 cells (AID 1347113); note: potency is the fitted concentration of half-maximal effect; nearly all actives have a fitted effect of over 65% in size
In short: (§2)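 Cells (500-1,000/well) in growth media were settled 5 h at 37 degrees C, then given compounds for 48 h. Viability was read as CellTiter-Glo luminescence. Primary runs used MIPE at 11 points (0.78 nM-46 µM) and NPC at 8 points (0.59 nM-46 µM); follow-ups used 11 points.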

[6] = qHTS of pediatric cancer cell lines to identify multiple opportunities for drug repurposing: Confirmatory screen for DAOY cells (AID 1347114); note: nearly all actives have a fitted effect of over 65% in size; note: potency is the fitted concentration of half-maximal effect
In short: (§3)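 Viability measured as metabolically active cells via CellTiter-Glo luminescence following 48 hours of compound exposure, 11-point dilutions in confirmatory testing. 500-1,000 cells/well plated 5 hours before dosing; controls were DMSO and 2.3 µM bortezomib.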

[7] = qHTS of pediatric cancer cell lines to identify multiple opportunities for drug repurposing: Confirmatory screen for NB-EBc1 cells (AID 1347115);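 note: potency is the fitted concentration of half-maximal effect; cells exposed to compound for 48 h before the viability read; nearly all actives have a fitted effect of over 45% in size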
In short: as §2

[8] = qHTS of pediatric cancer cell lines to identify multiple opportunities for drug repurposing: Confirmatory screen for TC32 cells (AID 1347118);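 note: potency is the fitted concentration of half-maximal effect; cells exposed to compound for 48 h before the read; nearly all actives have a fitted effect of over 65% in size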
In short: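 qHTS, TC32, 48 h drug treatment, CellTiter-Glo luminescence as a proxy for metabolically active cells; primary top concentration 46 µM (MIPE 11-pt, NPC 8-pt); confirmatory 11-pt.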

[9] = qHTS of pediatric cancer cell lines to identify multiple opportunities for drug repurposing: Confirmatory screen for MG 63 (6-TG R) cells (AID 1347119); note: potency is the fitted concentration of half-maximal effect; nearly all actives have a fitted effect of over 55% in size
In short: as §2

[10] = qHTS of pediatric cancer cell lines to identify multiple opportunities for drug repurposing: Confirmatory screen for U-2 OS cells (AID 1347122); note: nearly all actives have a fitted effect of over 65% in size; note: potency is the fitted concentration of half-maximal effect
In short: as §2

[11] = qHTS of pediatric cancer cell lines to identify multiple opportunities for drug repurposing: Confirmatory screen for Rh41 cells (AID 1347123); note: potency is the fitted concentration of half-maximal effect; nearly all actives have a fitted effect of over 60% in size
In short: as §2

[12] = qHTS of pediatric cancer cell lines to identify multiple opportunities for drug repurposing: Confirmatory screen for Rh18 cells (AID 1347125); note: potency is the fitted concentration of half-maximal effect; nearly all actives have a fitted effect of over 55% in size
In short: as §2

[13] = qHTS of pediatric cancer cell lines to identify multiple opportunities for drug repurposing: Confirmatory screen for NB1643 cells (AID 1347109); note: potency is the fitted concentration of half-maximal effect; nearly all actives have a fitted effect of over 45% in size
In short: as §2

[14] = qHTS of pediatric cancer cell lines to identify multiple opportunities for drug repurposing: Confirmatory screen for BT-37 cells (AID 1347117); details: BT-37 pediatric cancer cells, viability; activity change, negative = cytotoxic: at 45.9 µM (top of the series); note: potency is the fitted concentration of half-maximal effect; nearly all actives have a fitted effect of over 55% in size
In short: as §2

[15] = qHTS of pediatric cancer cell lines to identify multiple opportunities for drug repurposing: Confirmatory screen for control Hh wild type fibroblast cells (AID 1347121); note: nearly all actives have a fitted effect of over 70% in size; note: potency is the fitted concentration of half-maximal effect
In short: as §2

[16] = qHTS of pediatric cancer cell lines to identify multiple opportunities for drug repurposing: Confirmatory screen for SJ-GBM2 cells (AID 1347116); note: potency is the fitted concentration of half-maximal effect; nearly all actives have a fitted effect of over 60% in size
In short: as §3

[17] = qHTS of pediatric cancer cell lines to identify multiple opportunities for drug repurposing: Primary screen for Rh30 cells (AID 1347107); note: nearly all actives have a fitted effect of over 75% in size; note: potency is the fitted concentration of half-maximal effect
In short: as §2

[18] = qHTS of pediatric cancer cell lines to identify multiple opportunities for drug repurposing: Confirmatory screen for RD cells (AID 1347124)
In short: as §2

[19] = qHTS of pediatric cancer cell lines to identify multiple opportunities for drug repurposing: Primary screen for control Hh wild type fibroblast cells (AID 1347106);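 note: a drop in luminescence marks cytotoxicity and a rise apparent proliferation; nearly all actives have a fitted effect of over 55% in size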
In short: as §2

[20] = qHTS of pediatric cancer cell lines to identify multiple opportunities for drug repurposing: Confirmatory screen for BT-12 cells (AID 1347112)
In short: as §2

Measured: Potency

Cc1nc(NC(=O)N2CCC[C@@H]2C(N)=O)sc1-c1ccnc(C(C)(C)C(F)(F)F)c1
active: [1] 1.18 µM | [2] 4.18 µM | [3] 16.5 µM | [4] 5.22 µM | [5] 2.93 µM | [7] 16.5 µM | [8] 5.22 µM | [9] 6.57 µM | [10] 14.7 µM | [11] 2.61 µM | [12] 2.93 µM
inactive: [6]

O=C(Nc1cc2cc[nH]c2cn1)c1ccccc1
active: [1] 14.8 µM | [2] 18.7 µM | [13] 10.4 µM | [3] 1.65 µM | [4] 2.61 µM | [5] 14.7 µM | [14] 9.27 µM | [8] 1.85 µM | [15] 14.7 µM | [12] 8.27 µM
inactive: [10]

CN[C@@H]1C[C@H]2O[C@@](C)([C@H]1OC)n1c3ccccc3c3c4c(c5c6ccccc6n2c5c31)C(=O)N[C@H]4O
active: [1] 0.187 µM | [2] 5.9 µM | [13] 0.737 µM | [4] 0.233 µM | [5] 0.928 µM | [6] 1.47 µM | [16] 2.61 µM | [14] 2.61 µM | [8] 0.414 µM | [9] 0.104 µM | [15] 10.4 µM | [10] 0.369 µM | [11] 1.04 µM | [12] 1.47 µM

COc1cc(C)c(Sc2cnc(NC(=O)c3ccc(CNC(C)C(C)(C)C)cc3)s2)cc1C(=O)N1CCN(C(C)=O)CC1 (stereo unspecified)
active: [1] 14.8 µM | [2] 7.43 µM

CNC(=O)c1cccc(-c2ccc3c(N4CCOC[C@H]4C)nc(N4CCOC[C@H]4C)nc3n2)c1
active: [1] 0.0296 µM | [2] 0.118 µM | [3] 1.47 µM | [4] 1.04 µM | [5] 2.33 µM | [16] 2.61 µM | [8] 0.737 µM | [9] 0.522 µM | [10] 0.261 µM | [11] 0.585 µM

CNC(=O)Nc1ccc(-c2nc(N3CC4CCC(C3)O4)c3cnn(C4CCC5(CC4)OCCO5)c3n2)cc1
active: [1] 0.0118 µM | [17] 11.8 µM | [2] 0.0418 µM | [3] 1.04 µM | [4] 0.585 µM | [5] 0.585 µM | [16] 1.04 µM | [14] 0.104 µM | [8] 0.369 µM | [9] 0.0329 µM | [10] 0.522 µM | [11] 0.131 µM | [18] 0.522 µM | [12] 0.233 µM

COc1ccc([C@@H]2CNC(=O)C2)cc1OC1CCCC1
active: [1] 5.9 µM | [2] 3.72 µM

Cc1cnn(C)c1C(=O)Nc1cc(Nc2ccc3c(C=Cc4ccccn4)n[nH]c3c2)ccc1F
inactive: [19]

CN1CCc2c(c3ccccc3n2Cc2ccc(C(=O)NO)cc2)C1
inactive: [19]
active: [17] 20.9 µM | [2] 13.2 µM

Cc1noc(-c2ccc(CSCCC(=O)O)cc2)c1NC(=O)OC(C)c1ccccc1Cl (stereo unspecified)
inactive: [19] | [17] | [2]

CO[C@@H]1[C@@H](O)[C@H](O)[C@@H](n2c3c(Cl)cccc3c3c4c(c5c6cccc(Cl)c6[nH]c5c32)C(=O)NC4=O)O[C@@H]1CO
active: [2] 2.35 µM | [13] 1.85 µM | [3] 0.827 µM | [4] 0.928 µM | [20] 4.65 µM | [5] 1.65 µM | [16] 5.22 µM | [14] 0.827 µM | [8] 0.737 µM | [9] 1.31 µM | [10] 4.14 µM | [11] 5.85 µM | [12] 6.57 µM
inactive: [19] | [15]

CC(C=CC=C(C)C=CC1=C(C)CCCC1(C)C)=CC=CC=C(C)C=CC=C(C)C=CC1=C(C)CCCC1(C)C
inactive: [19]

Cc1cc(C(=O)NOCCO)c(Nc2ccc(I)cc2F)n(C)c1=O
inactive: [19] | [17] | [2]
